Test results as given in PubChem BioAssay (NCI).
Several values for one entry are separate records, joined by “and”; a condition that tells them apart may be missing. Identical values can stand only once. Compounds without any hit were thinned out: in the full panel of roughly 79,000, 15% have a hit. Values without a mark were called inactive. Activity calls are given as the source filed them. Cut-off read from the data, not from the text of the source: active = growth inhibition above about 70%; inactive = the rest.

Legend:
[1] = NCI Yeast Anticancer Drug Screen. Data for the rad50 strain (AID 155);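 note: 0% = growth of vehicle-only cultures of the same strain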; conditions: S. cerevisiae rad50 strain growth inhibition, active compounds read high; at 50.0 µM unless noted
How it was run: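 Growth of the mutant yeast was measured after compound exposure and referenced to vehicle-treated cultures.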

[2] = NCI Yeast Anticancer Drug Screen. Data for the mec2-1 strain (AID 157); conditions: S. cerevisiae mec2-1 strain, active compounds read high; at 50.0 µM unless noted
How it was run: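 Readout is yeast growth inhibition, normalised to vehicle-treated controls, in the mec2-1 strain exposed to compound.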

[3] = NCI Yeast Anticancer Drug Screen. Data for the sgs1 mgt1 strain (AID 161);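 note: 0% = growth of cultures given vehicle only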; conditions: S. cerevisiae sgs1 mgt1 strain, active compounds read high; at 50.0 µM unless noted
How it was run: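 Compounds are added to genetically altered yeast, and growth is compared with cultures given vehicle alone to give percent inhibition.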

[4] = NCI Yeast Anticancer Drug Screen. Data for the cln2 rad14 strain (AID 165);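 note: 0% = growth equal to vehicle treated cultures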; conditions: S. cerevisiae cln2 rad14 strain, active compounds read high; at 50.0 µM unless noted
How it was run: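 Relative to vehicle controls, growth inhibition of compound-treated cln2 rad14 yeast was recorded.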

[5] = NCI Yeast Anticancer Drug Screen. Data for the bub3 strain (AID 167); conditions: S. cerevisiae bub3 mutant strain, active compounds read high; at 50.0 µM unless noted
How it was run: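 Whole-cell yeast assay. The mutant strain was incubated with compounds, and growth inhibition was determined by comparison with vehicle-treated cells.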

[6] = NCI Yeast Anticancer Drug Screen. Data for the mlh1 rad18 strain (AID 175); conditions: S. cerevisiae mlh1 rad18 strain growth inhibition, active compounds read high; at 50.0 µM unless noted
How it was run: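 Test agents were incubated with a yeast strain of defined genotype (DNA damage repair defect). Inhibition of growth was derived by comparison with vehicle-exposed cultures.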

Row | SMILES | growth inhibition [1] | growth inhibition [2] | growth inhibition [3] | growth inhibition [4] | growth inhibition [5] | growth inhibition [6]
1 | OCc1ccccc1Sc1ccccc1CO | 15.8% | -8.6% | 2.6% | 11.8% | -31.6% | 24%
2 | CCCCCC[P+](c1ccccc1)(c1ccccc1)c1ccccc1 | 97.7% (active) | 98.4% (active) | 98% (active) | 95% (active) | 96.1% (active) | 97.8% (active)
3 | O=C(O)CCC1NCCCO1 (stereo not given) | 1.85% | 3% | 3.7% | -35.1% | -4.15% | 0.75%
4 | CCCCC(CC)C(O)P(=O)(O)O (stereo not given) | -9.2% | -15.1% | -9.75% | -14.3% | 2.8% | 0.45%
5 | CCCCCCCCCCCCCOc1ccc(S(=O)(=O)/N=C(\N)NC(N)=NCCCCCCCCCCCC)cc1 | 2.9% | 12.4% | -2.8% | -1.55% | -4.95% | 8.05%
6 | CCCCOP(=O)(Nc1ccc([N+](=O)[O-])cc1)OCCCC | 94.1% (active) | 86.3% (active) | 91.1% (active) | 74% (active) | 77.2% (active) | 87.5% (active)
7 | CCOC(OCC)N1C(=O)C2(C(OCC)OCC)CC3C(OC(=O)N3N)c3cccc1c32 (stereo not given) | -16.4% | 4.15% | -7.45% | -8.95% | -4.75% | -4.4%
8 | CSC1=NC(C(N)=O)C(N)N1C (stereo not given) | -3.1% | -16.4% | 6.3% | 17.4% | 1.35% | 12%
9 | CC(C)(C)OC(=O)NCCCCC(N)C(N)=O (stereo not given) | -19.6% | -32.2% | -31.9% | 15.8% | 5.15% | -1.95%
10 | COc1ccc2oc3cc(Cl)ccc3c(=O)c2c1 | 4.8% | 0.85% | -8.85% | 4.35% | 30.4% | 14.2%
11 | CCCC(=O)OC1CC(n2cc(F)c(=O)[nH]c2=O)OC1CO (stereo not given) | 8.6% | 0.45% | 11.6% | 2.55% | 7.85% | -28.6%
12 | CCOC(OCC)c1cc(=O)[nH]c(NC(C)=O)n1 | -1.15% | 0.05% | 10% | -11.9% | -1.25% | 5.4%
13 | CSC(SC)c1cc(C)no1 | -11.3% | 12.2% | -7.45% | 34.6% | -10.2% | -9.15%
14 | CN(C)c1ccc(C(c2ccc(C(c3ccc(N(C)C)cc3)c3ccc(N(C)C)cc3)cc2)c2ccc(N(C)C)cc2)cc1 | -6.55% | 4.8% | -22.1% | -0.8% | -10.8% | 14.6%
15 | Cc1ccc(C(=O)NNC(=O)c2ccc(C)cc2)cc1 | -10.5% | -18.4% | -11.1% | 2.8% | -10.9% | -5.15%
16 | Nn1c(CCCl)nc2c(Br)cc(Br)cc2c1=O | 13.8% | 2.9% | -2.45% | 3.25% | 12.6% | 8.5%
17 | CN(C)c1cccc2ccccc12 | -1.25% | 9.1% | 20.7% | -24.3% | 6% | 18.9%
18 | CC(=O)OCC1CCCC(C)C1COC(C)=O (stereo not given) | 2% | -8.7% | -16.1% | -24.1% | 20.3% | -2.95%
19 | C#CCOC(=O)Nc1ccccc1 | 21.6% and 1.85% | 12.7% and -1.2% | -8.7% and -8.65% | -72.2% and -54.2% | -1.1% and -10.6% | 5.55% and -0.8%
20 | C=C1CC(c2ccccc2)(c2cccs2)OC1=O (stereo not given) | 67.7% | 93.6% (active) | 96.2% (active) | 14.3% | 90.5% (active) | 90.7% (active)

Row | SMILES | growth inhibition [1] | growth inhibition [2] | growth inhibition [3] | growth inhibition [4] | growth inhibition [5] | growth inhibition [6]
21 | CSc1cc(Cl)c(C(=O)Nc2ccccc2)cc1S(=O)(=O)n1cc[nH]c1=O | 0.2% | -10.6% | -6.35% | -8.95% | -1.35% | 8.05%
22 | CC1CCC2(OC1)OC1CC3C4CCC5CC(O)CCC5(C)C4C(O)CC3(C)C1C2C (stereo not given) | 42.5% | 5.65% | 43% | 36.8% | 52.1% | 24.1%
23 | OC1COC(c2ccccc2)OC1 (stereo not given) | -7.15% | -2.1% | 4.15% | -5.85% | -1.75% | 24.6%
24 | Cc1ccc(/C=C2\CCCC\C2=N\O)cc1 | 5.15% | -7% | 2.3% | -10.2% | -22.6% | 2.15%
25 | ONc1ccc2c(c1)C1C(C3C2C2(Cl)C(Cl)=C(Cl)C3(Cl)C2(Cl)Cl)C2(Cl)C(Cl)=C(Cl)C1(Cl)C2(Cl)Cl (stereo not given) | 35.8% | 13.6% | 7.55% | 19.6% | 24.9% | 24.6%
26 | N#CC1CSCC1=O (stereo not given) | -6.5% | -8.8% | -20.4% | -12.8% | 9.9% | -1.9%
27 | Cc1ccc([N+](=O)[O-])cc1NC(=O)Oc1ccc(Cl)cc1Cl | -5% | 8.55% | -10.9% | 1% | 2.5% | -13.3%
28 | CC1(O)C2CC3CC(C2)CC1C3 (stereo not given) | -1.1% | -3.1% | -13.3% | -59% | 13.2% | 10.3%
29 | CN(C(=O)Nc1ccccc1)c1ccc(O)cc1 | 19.4% | -8.55% | -16.4% | -11.9% | -11.9% | 12.7%
30 | Cn1c(=O)c2nc(SCC(=O)O)n(C)c2n(C)c1=O | 3.6% | 6.2% | 7.4% | -10.1% | 5.35% | 3.2%
31 | CCC(=O)c1ccc(OC)cc1OC | -13.6% | 1.25% | -4.8% | -2.05% | 4.4% | -20.1%
32 | CC1CC(NC(=S)N(C)C)CC(C)(C)C1 (stereo not given) | 6.9% | 3.65% | 18.8% | -10.8% | 47.9% | 3.55%
33 | CCCCCCCS(=O)c1nc2ccccc2s1 (stereo not given) | 37.2% | 15.2% | 60.9% | 20.2% | 42.8% | 27.6%
34 | C=C1CC2CC[C@@]34C[C@@H]5O[C@@H]6C(O[C@H]7CC[C@H](CC(=O)OC8[C@@H](C)C9OC%10C[C@]%11(C[C@@H]%12O[C@@]%13(C[C@@H](C)[C@@H]%12O%11)C[C@H](C)[C@@H]%11OC%12CC(C(O)CO)OC%12C[C@@H]%11O%13)OC%10CC9O[C@H]8C[C@H]8O[C@@H](CC[C@@H]1O2)C[C@@H](C)C8=C)O[C@@H]7[C@@H]6O3)C5O4 (stereo not given in full) | 79.8% (active) | 74.6% (active) | 76.5% (active) | 69.8% | 83.2% (active) | 78.5% (active)
35 | CC1=CP(=O)(c2ccccc2)CC1 (stereo not given) (tested in a mixture with another compound) | -12.2% | -9.2% | 6.2% | -9.85% | -10.4% | 1.2%
36 | CCSC(SCC)C(NC(C)=O)C(O)C(O)C(O)CO (stereo not given) | 28.7% | 3.45% | 3.7% | 12.7% | 15.2% | 21.4%
37 | CN1C(=O)OC2OC(C)(c3ccc(S(=O)(=O)c4ccccc4)cc3)C(=O)CC21 (stereo not given) | -7.1% | 22.7% | -10.5% | -27% | 5.65% | 2.25%
38 | CCOC(=O)c1[nH]cc(C(=O)O)c1C | 15.3% | 0.15% | 6.05% | -44.7% | 1.25% | 17.2%
39 | Cn1ccnc1Sc1c([N+](=O)[O-])ncn1C | 3.3% | 5.95% | 3.25% | 29.3% | 32.5% | 10.4%
40 | COc1cc2c(c(OC)c1OC)-c1ccc(OC)c(=O)cc1[C@@H](NC=O)CC2 | -11% | -14.5% | -22.9% | 4.15% | -8.05% | -29.8%
